Assay results reported in PubChem BioAssay AID1159580 (chemical genetic matrix, 2015).
Where “and” joins values, the source holds several entries; their conditions need not be identical. Equal entries are not always repeated. The campaign covered roughly 5,500 compounds. About 2,000 (36%) were called active. Inconclusive results (about 18%) are left out. Cut-off read from the data, not from the text of the source: active = normalized growth mostly below about 0.91 (no sharp cut-off); inconclusive = no clear call, values can overlap the other calls; inactive = mostly above about 0.92. The list shows a part of the results.

Assay: chemical genetic growth profiling, strain panel (AID 1159580);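 note: tested at 20 µM; growth read once vehicle control cultures reached saturation at 30 °C; 1 = growth at the plate median or of vehicle wells; lower values mean less growth of the strain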
Settings: growth OD
[1] = S. cerevisiae deletion strains, locus YAL040C, strain CLN3, stronger effect = lower value
[2] = S. cerevisiae deletion strains, locus YCL061C, strain MRC1 (second series), stronger effect = lower value
[3] = S. cerevisiae deletion strains, locus YDR363W, strain ESC2, stronger effect = lower value
[4] = S. cerevisiae deletion strains, locus YER002W, strain NOP16, stronger effect = lower value
[5] = S. cerevisiae deletion strains, locus YGR078C, strain PAC10, stronger effect = lower value
[6] = S. cerevisiae deletion strains, locus YNL128W, strain TEP1, stronger effect = lower value
[7] = S. cerevisiae deletion strains, locus YNL153C, strain GIM3, stronger effect = lower value
[8] = S. cerevisiae deletion strains, locus YNL175C, strain NOP13, stronger effect = lower value
[9] = S. cerevisiae deletion strains, locus YNL197C, strain WHI3, stronger effect = lower value
[10] = S. cerevisiae deletion strains, locus YNL224C, strain SQS1, stronger effect = lower value
[11] = S. cerevisiae deletion strains, locus YNL322C, strain KRE1, stronger effect = lower value
[12] = S. cerevisiae deletion strains, locus YOR083W, strain WHI5 (second series), stronger effect = lower value
[13] = S. cerevisiae deletion strains, locus YPL055C, strain LGE1, stronger effect = lower value
[14] = S. cerevisiae deletion strains, locus YDR150W, strain NUM1, stronger effect = lower value
[15] = S. cerevisiae deletion strains, locus YMR307W, strain GAS1, stronger effect = lower value

Measured: normalized growth

COc1cc(C(O)CO)ccc1O (stereo not given)
inactive: [1] 0.993 | [2] 0.985 | [3] 0.995 | [4] 0.988 | [5] 0.982 | [6] 0.991 | [7] 1.04 | [8] 0.998 | [9] 1 | [10] 0.988 | [11] 0.992 | [12] 1.08 | [13] 0.968

C=CCc1ccc(OC(=O)c2ccccc2)c(OC)c1
active: S. cerevisiae deletion strains, locus YLR113W, strain HOG1, stronger effect = lower value 0.841 | S. cerevisiae deletion strains, locus YOR184W, strain ser1, stronger effect = lower value 0.571
inactive: S. cerevisiae deletion strains, locus YBR021W, strain FUR4, stronger effect = lower value 1 | S. cerevisiae deletion strains, locus YBR229C, strain ROT2, stronger effect = lower value 0.99 | S. cerevisiae deletion strains, locus YCL029C, strain bik1, stronger effect = lower value 0.973 | S. cerevisiae deletion strains, locus YDL035C, strain GPR1, stronger effect = lower value 0.916 | S. cerevisiae deletion strains, locus YDL074C, strain BRE1, stronger effect = lower value 0.923 | S. cerevisiae deletion strains, locus YDL101C, strain DUN1, stronger effect = lower value 0.974 | S. cerevisiae deletion strains, locus YDL134C, strain PPH21, stronger effect = lower value 0.95 | S. cerevisiae deletion strains, locus YDL185W, strain tfp1, stronger effect = lower value 0.998 | S. cerevisiae deletion strains, locus YDL192W, strain arf1, stronger effect = lower value 0.928 | S. cerevisiae deletion strains, locus YDR101C, strain arx1, stronger effect = lower value 0.919 | [14] 0.997 | S. cerevisiae deletion strains, locus YDR162C, strain NBP2, stronger effect = lower value 0.947 | S. cerevisiae deletion strains, locus YDR318W, strain mcm21, stronger effect = lower value 0.939 | S. cerevisiae deletion strains, locus YDR388W, stronger effect = lower value 0.979 | S. cerevisiae deletion strains, locus YDR502C, strain sam2, stronger effect = lower value 0.944 | S. cerevisiae deletion strains, locus YER110C, stronger effect = lower value 1.03 | S. cerevisiae deletion strains, locus YER155C, strain BEM2, stronger effect = lower value 0.969 | S. cerevisiae deletion strains, locus YER167W, strain BCK2, stronger effect = lower value 0.939 | S. cerevisiae deletion strains, locus YGL078C, strain dbp3, stronger effect = lower value 0.956 | S. cerevisiae deletion strains, locus YGL086W, strain mad1, stronger effect = lower value 0.933 | S. cerevisiae deletion strains, locus YGL248W, strain PDE1, stronger effect = lower value 0.971 | [5] 0.974 | S. cerevisiae deletion strains, locus YGR135W, strain pre9, stronger effect = lower value 0.965 | S. cerevisiae deletion strains, locus YGR252W, strain gcn5, stronger effect = lower value 0.993 | S. cerevisiae deletion strains, locus YHR030C, strain SLT2, stronger effect = lower value 1 and 0.914 | S. cerevisiae deletion strains, locus YHR079C, strain IRE1 (second series), stronger effect = lower value 0.988 | S. cerevisiae deletion strains, locus YHR079C, strain IRE1, stronger effect = lower value 0.931 | S. cerevisiae deletion strains, locus YHR094C, strain hxt1, stronger effect = lower value 0.988 | S. cerevisiae deletion strains, locus YHR129C, strain ARP1, stronger effect = lower value 0.985 | S. cerevisiae deletion strains, locus YHR200W, strain rpn10, stronger effect = lower value 0.952 | S. cerevisiae deletion strains, locus YIL066C, strain RNR3, stronger effect = lower value 0.973 | S. cerevisiae deletion strains, locus YIL073C, strain SPO22, stronger effect = lower value 1.08 | S. cerevisiae deletion strains, locus YIL125W, strain kgd1, stronger effect = lower value 0.966 | S. cerevisiae deletion strains, locus YIR030C, strain dcg1, stronger effect = lower value 0.983 | S. cerevisiae deletion strains, locus YJL095W, strain BCK1, stronger effect = lower value 0.918 and 0.973 | S. cerevisiae deletion strains, locus YJL134W, strain LCB3, stronger effect = lower value 1 | S. cerevisiae deletion strains, locus YJL168C, strain set2, stronger effect = lower value 1 | S. cerevisiae deletion strains, locus YJL187C, strain SWE1 (second series), stronger effect = lower value 0.954 | S. cerevisiae deletion strains, locus YJR043C, strain POL32, stronger effect = lower value 0.936 | S. cerevisiae deletion strains, locus YJR066W, strain TOR1, stronger effect = lower value 0.954 | S. cerevisiae deletion strains, locus YKL009W, strain mrt4, stronger effect = lower value 0.925 | S. cerevisiae deletion strains, locus YKL068W, stronger effect = lower value 0.979 | S. cerevisiae deletion strains, locus YKL085W, strain MDH1 (second series), stronger effect = lower value 0.981 | S. cerevisiae deletion strains, locus YKL085W, strain MDH1, stronger effect = lower value 0.981 | S. cerevisiae deletion strains, locus YKR001C, strain vps1, stronger effect = lower value 0.908 | S. cerevisiae deletion strains, locus YLR039C, strain RIC1, stronger effect = lower value 0.958 | S. cerevisiae deletion strains, locus YLR058C, strain SHM2, stronger effect = lower value 0.952 | S. cerevisiae deletion strains, locus YLR102C, strain apc9, stronger effect = lower value 0.996 | S. cerevisiae deletion strains, locus YLR268W, strain sec22, stronger effect = lower value 0.965 | S. cerevisiae deletion strains, locus YLR330W, strain CHS5, stronger effect = lower value 0.983 | S. cerevisiae deletion strains, locus YLR371W, strain rom2, stronger effect = lower value 0.985 | S. cerevisiae deletion strains, locus YLR418C, strain cdc73, stronger effect = lower value 0.935 | S. cerevisiae deletion strains, locus YML016C, strain PPZ1, stronger effect = lower value 1 | S. cerevisiae deletion strains, locus YML032C, strain rad52, stronger effect = lower value 0.926 | S. cerevisiae deletion strains, locus YML124C, strain tub3, stronger effect = lower value 0.977 | S. cerevisiae deletion strains, locus YMR078C, strain ctf18, stronger effect = lower value 0.978 | S. cerevisiae deletion strains, locus YMR223W, strain ubp8, stronger effect = lower value 0.967 | S. cerevisiae deletion strains, locus YMR263W, strain SAP30, stronger effect = lower value 0.998 | [15] 1.2 | S. cerevisiae deletion strains, locus YNL067W, strain RPL9B, stronger effect = lower value 0.969 | [6] 0.992 | [7] 1.02 | S. cerevisiae deletion strains, locus YNL183C, strain NPR1, stronger effect = lower value 0.933 | S. cerevisiae deletion strains, locus YNL233W, strain BNI4, stronger effect = lower value 0.979 | S. cerevisiae deletion strains, locus YNL250W, strain rad50, stronger effect = lower value 1.03 | S. cerevisiae deletion strains, locus YNL271C, strain bni1, stronger effect = lower value 0.994 | S. cerevisiae deletion strains, locus YNL298W, strain CLA4, stronger effect = lower value 0.95 | S. cerevisiae deletion strains, locus YNL307C, strain MCK1, stronger effect = lower value 0.961 | S. cerevisiae deletion strains, locus YNR052C, strain pop2, stronger effect = lower value 0.998 | S. cerevisiae deletion strains, locus YOL006C, strain TOP1, stronger effect = lower value 0.779 | S. cerevisiae deletion strains, locus YOL012C, strain htz1 1.51 | S. cerevisiae deletion strains, locus YOL147C, strain pex11, stronger effect = lower value 0.964 | S. cerevisiae deletion strains, locus YOR061W, strain CKA2, stronger effect = lower value 0.986 | S. cerevisiae deletion strains, locus YOR069W, strain VPS5, stronger effect = lower value 0.994 | S. cerevisiae deletion strains, locus YOR136W, strain idh2, stronger effect = lower value 0.977 | S. cerevisiae deletion strains, locus YOR144C, strain elg1, stronger effect = lower value 0.981 | S. cerevisiae deletion strains, locus YOR231W, strain MKK1, stronger effect = lower value 0.915 | S. cerevisiae deletion strains, locus YOR316C, strain cot1, stronger effect = lower value 0.985 | S. cerevisiae deletion strains, locus YPL256C, strain CLN2, stronger effect = lower value 0.925 | S. cerevisiae deletion strains, locus YPR119W, strain clb2, stronger effect = lower value 0.971 | S. cerevisiae deletion strains, locus YPR141C, strain kar3, stronger effect = lower value 0.991 | S. cerevisiae deletion strains, locus YPR163C, strain tif3, stronger effect = lower value 0.943 | S. cerevisiae deletion strains, locus YPR167C, strain met16, stronger effect = lower value 0.943 | S. cerevisiae deletion strains, strain wtn01, stronger effect = lower value 0.906 | S. cerevisiae strains, strain wild type, stronger effect = lower value 0.93

COc1cc(CC(=O)O)ccc1O
inactive: S. cerevisiae deletion strains, locus YAL013W, strain DEP1, stronger effect = lower value 1 | [1] 1.07 | [2] 0.989 | [14] 0.992 | [3] 0.982 | [4] 0.97 | [5] 0.986 | [15] 1.01 | [8] 0.967 | [9] 0.977 | [10] 0.985 | [11] 0.987 | [12] 0.942 | [13] 0.995 | S. cerevisiae deletion strains, locus YPL241C, strain CIN2, stronger effect = lower value 0.991
